Laboratory results from PubChem BioAssay (NCI).
About 83,000 compounds went through this panel and 20% of them were active in at least one assay; those are over-represented in the sample as a whole.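 Compound tested at a single concentration for 48 hours in 96-well plates; a percent growth value below 10 was scored as active.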 Active and inactive are the calls of the source.

Legend:
Assay in all cases: NCI-60 one-dose screen, 48 h (100 = growth as untreated, 0 = no growth, -100 = all killed)
Conditions in all cases: 10 µM unless noted
NCI-H23 lung = tested on: NCI-H23 lung
NCI-H226 lung = tested on: NCI-H226 lung
NCI-H322M lung = tested on: NCI-H322M lung
HOP-62 NSCLC = tested on: HOP-62 NSCLC
HOP-92 NSCLC = tested on: HOP-92 NSCLC
NCI-H522 lung = tested on: NCI-H522 lung
A549/ATCC NSCLC = tested on: A549/ATCC NSCLC
786-0 renal = tested on: 786-0 renal
COLO 205 colon = tested on: COLO 205 colon
NCI-H460 lung = tested on: NCI-H460 lung

Measured: growth

CCN(CC)CCNC(=O)c1c(C)[nH]c(/C=C2\C(=O)Nc3ccc(F)cc32)c1C
active: NCI-H522 lung -46% | A549/ATCC NSCLC 0.0489% | 786-0 renal -63.8% | COLO 205 colon -80.3%
inactive: NCI-H23 lung 21.4% | NCI-H226 lung 51.1% | NCI-H322M lung 31.4% | HOP-62 NSCLC 26% | HOP-92 NSCLC 30.3%

Cn1cnc2c(F)c(Nc3ccc(Br)cc3F)c(C(=O)NOCCO)cc21
inactive: NCI-H23 lung 22% | NCI-H226 lung 56.6% | NCI-H322M lung 18.9% | HOP-62 NSCLC 32.7% | NCI-H522 lung 60.9% | A549/ATCC NSCLC 30.9% | 786-0 renal 67.4%
active: HOP-92 NSCLC -4.91% | COLO 205 colon -2.54%

CC(C)(C)C(=O)OCOP(=O)(OCOC(=O)C(C)(C)C)C1CCCN(OC(=O)c2ccccc2)C1=O (centres undefined)
inactive: NCI-H23 lung 16.8% | NCI-H226 lung 34.9% | NCI-H322M lung 21.2% | HOP-62 NSCLC 22.8% | HOP-92 NSCLC 29.3% | NCI-H522 lung 12.9% | A549/ATCC NSCLC 24.6% | 786-0 renal 17.8% | COLO 205 colon 14.3%

COc1ccc(C(=O)N2c3ccccc3Sc3ccccc32)c(F)c1
active: NCI-H522 lung 0.479% | COLO 205 colon 8.26%
inactive: NCI-H23 lung 32.4% | NCI-H226 lung 46.1% | NCI-H322M lung 44.2% | HOP-62 NSCLC 37.1% | HOP-92 NSCLC 42.3% | A549/ATCC NSCLC 27.2% | 786-0 renal 23.1%

COc1ccc2c(c1)cn1c3ccc(O)cc3nc(N)c21
active: COLO 205 colon 9.91%
inactive: NCI-H23 lung 25.5% | NCI-H226 lung 45.2% | NCI-H322M lung 40.2% | HOP-62 NSCLC 25.1% | HOP-92 NSCLC 17.2% | NCI-H522 lung 14.2% | A549/ATCC NSCLC 38% | 786-0 renal 18.5%

CC(CCCC(=O)O)c1ccoc1 (centres undefined)
inactive: NCI-H23 lung 97.7% | NCI-H226 lung 102% | NCI-H322M lung 99.8% | HOP-62 NSCLC 101% | HOP-92 NSCLC 108% | NCI-H522 lung 83.2% | A549/ATCC NSCLC 100% | 786-0 renal 98.8% | COLO 205 colon 101%

COc1cccc(Nc2ncnn3ccc(CN4CC[C@@H](N)[C@H](O)C4)c23)c1
active: NCI-H226 lung 5.97% | NCI-H322M lung 0.241%
inactive: NCI-H23 lung 36.3% | NCI-H460 lung 73.8% | HOP-92 NSCLC 26.3% | NCI-H522 lung 14.4% | A549/ATCC NSCLC 12.1% | 786-0 renal 13.1% | COLO 205 colon 34.6%

C[C@@H](NC(=O)c1ncnc(N)c1Cl)c1ncc(C(=O)Nc2cc(C(F)(F)F)c(Cl)cn2)s1
inactive: NCI-H23 lung 59.8% | NCI-H226 lung 78.6% | NCI-H322M lung 80.9% | NCI-H460 lung 71.6% | HOP-92 NSCLC 64.1% | NCI-H522 lung 46% | A549/ATCC NSCLC 53.2% | 786-0 renal 110% | COLO 205 colon 13.2%

Cn1ncc(Cl)c1-c1cc(C(=O)N[C@H](CN)Cc2cccc(F)c2)sc1Cl
active: NCI-H460 lung 8.53% | HOP-92 NSCLC -27.5% | NCI-H522 lung 6.11% | 786-0 renal -14.3% | COLO 205 colon -73.9%
inactive: NCI-H23 lung 33.4% | NCI-H226 lung 34.5% | NCI-H322M lung 28.6% | A549/ATCC NSCLC 18.4%

COc1cc(NC2CCC(=O)N2c2ccc(Cl)cc2Cl)cc(OC)c1OC (centres undefined)
inactive: NCI-H23 lung 99.4% | NCI-H226 lung 99.9% | NCI-H322M lung 97.3% | NCI-H460 lung 102% | HOP-92 NSCLC 83.1% | NCI-H522 lung 99.9% | A549/ATCC NSCLC 99.4% | 786-0 renal 103% | COLO 205 colon 97.7%

O=C1NC(=O)C(c2cnc3ccccn23)=C1c1cn2c3c(cc(F)cc13)CN(C(=O)N1CCCCC1)CC2
inactive: NCI-H23 lung 82.1% | NCI-H226 lung 46% | NCI-H322M lung 72% | NCI-H460 lung 39.1% | HOP-92 NSCLC 83% | NCI-H522 lung 38.7% | A549/ATCC NSCLC 34.8% | 786-0 renal 31.1% | COLO 205 colon 26.7%

CN1CCC(CNc2ccc3ncc(-c4cccc(OC(F)(F)F)c4)n3n2)CC1
active: NCI-H23 lung -14.9% | NCI-H226 lung -8.6% | NCI-H322M lung 8.29% | NCI-H460 lung -45.8% | HOP-92 NSCLC -56.8% | NCI-H522 lung -69.7% | A549/ATCC NSCLC -38.4% | 786-0 renal -81.6% | COLO 205 colon -88.6%

O=C(NC1CCNCC1)c1[nH]ncc1NC(=O)c1c(Cl)cccc1Cl
active: NCI-H23 lung -12.1% | NCI-H226 lung 0.903% | NCI-H322M lung 5.64% | NCI-H460 lung 8.4% | HOP-92 NSCLC -6.06% | NCI-H522 lung -23% | A549/ATCC NSCLC 8.09% | 786-0 renal 2.33% | COLO 205 colon -35.9%

O=C(NOC[C@H](O)CO)c1ccc(F)c(F)c1Nc1ccc(I)cc1F
inactive: NCI-H23 lung 19.6% | NCI-H226 lung 49.5% | NCI-H322M lung 12.3% | NCI-H522 lung 44.8% | A549/ATCC NSCLC 21.4% | 786-0 renal 71.2%
active: HOP-92 NSCLC -28% | COLO 205 colon 0.302%

N#CC(C#N)=NO
inactive: NCI-H23 lung 92.7% | NCI-H226 lung 94.6% | NCI-H322M lung 92.1% | NCI-H460 lung 108% | HOP-92 NSCLC 94% | NCI-H522 lung 75% | A549/ATCC NSCLC 73.4% | 786-0 renal 99.5% | COLO 205 colon 113%
